DT40 TDP1 no CPT: qHTS for Inhibitors of human tyrosyl-DNA phosphodiesterase 1 (TDP1): qHTS in cells in absence of CPT; 420,000 tested, 15% active; DT40 Tdp1-/- hTDP1 cells, no CPT, ATP luminescence, 48 h; Potency, µM (doses to about 46.2 µM), inactives show at the top dose activity change, negative = growth inhibition, hits mostly inhibitors; further: nearly all actives have a fitted effect of over 55% in size
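Luminescent ATP content (CellTiter-Glo) served as the growth readout. Knockout chicken DT40 cells expressing human TDP1 were exposed to compounds without camptothecin for a minimum 48 hr at 37 °C.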
PLK1 PBD block: PLK1 (human) polo-box domain binding inhibition; P53350; Plk1 PBD binding of FITC phosphopeptide, fluorescence polarization; Potency, µM, inactives show max response, negative = inhibition, usual class: inhibitors; 360,000 tested, 2.8% active; AID 720504; further: series mostly up to about 57 µM; nearly all actives have a fitted effect of over 65% in size
TDP1 block: inhibitors of human tyrosyl-DNA phosphodiesterase TDP1. recombinant TDP1, AlphaScreen DNA substrate cleavage. Q9NUW8. Potency, µM (series often up to 130 µM), for the others: at the highest dose activity change, negative = inhibition, usual class: inhibitors. 350,000 tested, 0.28% active; further: nearly all actives have a fitted effect of over 40% in size
Target sequence (Q9NUW8 whole entry, looked up): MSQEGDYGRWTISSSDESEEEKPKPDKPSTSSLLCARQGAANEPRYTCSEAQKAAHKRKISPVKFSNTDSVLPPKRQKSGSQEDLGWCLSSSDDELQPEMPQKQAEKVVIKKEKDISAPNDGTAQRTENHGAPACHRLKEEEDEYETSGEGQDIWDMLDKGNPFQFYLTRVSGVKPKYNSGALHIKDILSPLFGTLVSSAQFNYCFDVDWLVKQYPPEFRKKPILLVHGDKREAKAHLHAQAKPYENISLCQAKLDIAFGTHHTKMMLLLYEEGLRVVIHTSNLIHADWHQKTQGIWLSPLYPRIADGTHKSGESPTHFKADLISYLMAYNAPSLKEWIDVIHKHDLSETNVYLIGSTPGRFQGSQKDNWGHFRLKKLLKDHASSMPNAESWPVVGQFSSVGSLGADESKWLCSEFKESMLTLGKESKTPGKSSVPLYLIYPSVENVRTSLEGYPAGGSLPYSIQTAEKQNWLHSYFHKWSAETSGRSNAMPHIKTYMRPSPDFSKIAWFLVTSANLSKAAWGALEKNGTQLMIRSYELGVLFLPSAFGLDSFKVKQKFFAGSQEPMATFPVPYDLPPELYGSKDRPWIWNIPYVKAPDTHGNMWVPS
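AlphaScreen read-out: signal falls as enzyme removes the 3' tyrosine-FITC from a 5'-biotinylated DNA oligo (15 nM, 5 min, RT). Enzyme was E. coli-made recombinant Tdp1 at 1 nM, exposed to compound for 15 min beforehand; beads 10 ug/ml, 10 min.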
VDR inh: blocks the human vitamin D receptor; P11473; VDR-SRC2-3 peptide fluorescence polarization, 2 h; Potency, µM, inactives show max response, negative = inhibition, actives largely listed as inhibitors; 400,000 tested, 0.93% active; AID 504847
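Signal is fluorescence polarization, reporting how far test compounds block the interaction of VDR with the SRC2-3 coregulator peptide after a 2 h room-temperature incubation.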
GCN5L2 inh: inhibitors of human GCN5L2 histone acetyltransferase; Q92830; GCN5L2 HAT assay, ThioGlo1 CoA-SH fluorescence; Potency, µM (highest dose often 58.9 µM), inactives show at the top dose activity change, negative = inhibition, hits mostly inhibitors; 390,000 tested, 0.21% active
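Compounds, pin-transferred from DMSO stocks, meet 20nM GCN5L2 for 15 min before the reaction begins with H3(1-25) peptide (75uM) and acetyl-CoA (70uM). Thiol-reactive ThioGlo1 reports CoA release over 20 min at room temperature.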
DT40 TDP1 CPT: growth inhibition of DT40 Tdp1-/-;hTDP1 cells with camptothecin (screen for TDP1 inhibitors); chicken DT40 Tdp1-/-;hTDP1 cells + 20 nM CPT, ATP luminescence, 48 h; Potency, µM (highest dose often 46.2 µM), for inactives: at the highest dose activity change, negative = growth inhibition, most hits filed as inhibitors; 420,000 tested, 12% active; AID 686979; further: nearly all actives have a fitted effect of over 55% in size
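Cell growth measured by CellTiter-Glo luminescence after a minimum 48 h, 37 C compound exposure with 20 nM CPT in Tdp1-knockout DT40 cells stably expressing hTDP1, seeded 400/well; qHTS titration format.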
* = called active by the depositor; ? = inconclusive; · = not tested or not shown; [ ] = remark or other dose. In the library only some 18% were active in any assay of this set; here they are far more common. The call rests on the fitted dose curve; in most records, active means well fitted curve in the direction sought with a large enough effect; inconclusive means small, poorly fitted or top-dose-only effect, or another doubt; inactive means no such curve, though single readings can be large; an effect the other way counts as inactive or inconclusive. On the % scale 0 is the no-effect control and ±100 the full control effect; potency means the concentration at half of the fitted maximal effect.

SMILES	DT40 TDP1 no CPT	PLK1 PBD block	TDP1 block	VDR inh	GCN5L2 inh	DT40 TDP1 CPT
Cc1conc1NC(c1cccs1)c1ccc2cccnc2c1O (centres undefined)	·	·	7.8%	·	-0.3%	·
O=C(NCc1nc2ccccc2[nH]1)C1=C[C@@H](c2ccc(C(F)(F)F)cc2)C[C@@H](OCc2ccc(CO)cc2)O1	18.4µM*	-12.8%	·	-18.2%	·	?
COc1cc(OC)c2c(-c3ccccc3)cc(=O)oc2c1C(CCN1CCOCC1)c1ccc(N(C)C)cc1 (centres undefined)	6.51µM*	-18.9%	9.7%[56.1 µM]	-2.1%	-11.1%	5.8µM*
O=C(NNC(=O)c1ccncc1)Nc1cc(Cl)ccc1Cl	-12.9%	-0.2%	·	-3.8%	·	8.6%
Cc1ccc(NC(=S)Nc2cccc3cnccc23)cc1	16.4µM*	26.7µM*	4.6%	?	-6.5%	?
O=C(CN1CCC(C(=O)c2ccc(Cl)cc2)CC1)NC1CCCC1	23.1µM*	-11.2%	·	0.0%	-5.8%	?
CCCCCCCCn1ccc(=N)cc1	1.84µM*	-6.2%	5.6%	-13.7%	-5.7%	2.06µM*
Cc1ccc(N2C(=O)/C(=C/c3cccnc3)SC2=S)cc1	-28.2%	-3.6%	2.4%	-9.6%	-0.7%	1.0%
COc1ccc(S(=O)(=O)N(C)C[C@H]2OCc3cn(nn3)CCCC(=O)N([C@@H](C)CO)C[C@@H]2C)cc1	8.7%	?	·	·	·	-0.4%
O=C(O)c1cccc(-n2cccc2/C=C2/NC(=O)N(c3cccc(Cl)c3)C2=O)c1	-1.2%	?	?	4.5%	0.0%	14.0%
COC(=O)N1CCC[C@@]2(CCN(Cc3cc(C(F)(F)F)cc(C(F)(F)F)c3)C2)C1	0.7%	·	·	5.6%	-10.2%	10.0%
CCOC(=O)N1CCC(NC(=O)c2cc(-c3ccc(OC)cc3)nc3ccccc23)CC1	?	2.9%	1.9%	-9.5%	-13.3%	?
Cc1cc(SCC(=O)N/N=C/c2ccc(O)cc2O)nc2ccccc12	4.11µM*	-19.4%	·	13.0%	-8.3%	?
c1ccc(-c2ccc(CN3C[C@@H]4C(c5ccccc5)C5(c6cccnc6)CC4(C5)[C@H]3c3ccccc3)cc2)cc1 (some centres undefined)	?	-3.4%	9.3%	-8.2%	7.7%	?
CN[C@H](CC(C)C)C(=O)N[C@H]1C(=O)N[C@@H](CC(N)=O)C(=O)N[C@H]2C(=O)N[C@H]3C(=O)N[C@H](C(=O)N[C@@H](C(=O)O)c4cc(O)cc(O)c4-c4cc3ccc4O)[C@H](O)c3ccc(c(Cl)c3)Oc3cc2cc(c3O[C@@H]2O[C@H](CO)[C@@H](O)[C@H](O)[C@H]2O[C@H]2C[C@](C)(N)C(O)[C@H](C)O2)Oc2ccc(cc2Cl)[C@H]1O (some centres undefined)	-22.7%	·	·	·	·	-6.1%
CCCCCCCC/C=C\CCCCCCCC(=O)OC[C@@H](O)[C@H]1OC[C@H](O)[C@H]1O	2.6%	·	·	·	·	1.9%
Cc1cc(-c2ccccc2)nc(N/N=C/c2ccccc2)n1	23.1µM*	-11.8%	-0.9%	-3.7%	-5.6%	20.6µM*
CSc1ccc(CN2CCC(C(=O)NCc3ccc(C)cc3)CC2)cc1	-29.0%	-19.0%	0.0%	11.0%	29.1%	?
O=C(Nc1ccccn1)C(=O)Nc1ccccn1	-13.3%	-5.4%	5.1%	-11.1%	-3.9%	-3.8%
C/C(=N\NC(=O)c1cccc(Br)c1)c1ccccn1	0.92µM*	7.4%	4.9%	1.6%	-0.5%	0.731µM*
CC(=O)N1c2ccc(S(=O)(=O)NCC3CCC(C(=O)NCc4ccc(C)o4)CC3)cc2CC1C (centres undefined)	-5.9%	-7.5%	4.8%	-4.1%	-16.1%	?
CC1=NN(C(=O)c2ccccc2Cl)C(O)(c2ccccc2)C1 (centres undefined)	4.0%	-5.4%	2.2%	4.9%	-7.2%	-6.7%
CCN(C(=O)c1ccc2c(=O)n3c(nc2c1)CCCCC3)c1cc(C)ccc1C	?	·	-5.1%	6.5%	-5.5%	?
Clc1ccccc1-c1nnc2sc(-c3ccncc3)nn12	-18.3%	26.7µM*	2.6%	?	-0.7%	?
CCC(CO)Oc1cc(NCc2ccc(Cl)cc2Cl)c2ncn(C(C)C)c2c1 (centres undefined)	?	-10.0%	9.8%	4.4%	-13.9%	?
SMILES	DT40 TDP1 no CPT	PLK1 PBD block	TDP1 block	VDR inh	GCN5L2 inh	DT40 TDP1 CPT
COc1ccc(C(C)=O)cc1Cn1cnc2c(cnn2C)c1=O	?	18.9µM*	0.0%	?	-1.4%	?
CCOc1ccc(S(=O)(=O)NCc2ccccn2)cc1NC(=O)c1ccccc1F	0.651µM*	1.0%	2.5%	-10.0%	-7.9%	0.651µM*
CC(=O)N1CCc2cc(S(=O)(=O)NCCC(=O)NCCc3ccc(Cl)cc3)ccc21	?	-18.7%	2.2%	9.1%	-2.8%	16.4µM*
COc1ccc(C(=O)C(=O)N2CCC(Cc3ccccc3)CC2)cc1OC	20.6µM*	-7.0%	·	·	·	?
CCC1CCC/C1=N\NC(=O)c1ccccc1C (centres undefined)	4.9%	1.6%	·	-20.3%	·	34.9%
COc1cc(=O)n2c(c1C(=O)N(C)Cc1cscn1)CCN(C(=O)c1cccc(C)c1C)CC2	-8.2%	·	·	·	·	-0.5%
C=CCC[C@@H](Cc1ccc(F)cc1)C(=O)OC[C@@H](Cc1ccccc1)NC(=O)[C@@H](CC=C)CC(=O)N[C@@H](CO)Cc1ccccc1	?	-10.7%	0.8%	-20.2%	3.9%	?
O=C(Nn1c(C2CCCCC2)nc2ccccc2c1=O)c1ccc([N+](=O)[O-])cc1	-27.8%	-15.1%	8.0%	11.0%	-0.5%	8.1%
CCc1ccccc1NC(=O)CNC(=O)c1ccc(OCc2cn3ccccc3n2)cc1	-21.0%	-13.7%	28.2µM*	14.4%	-13.0%	?
Oc1cc(O)c2c(c1)O[C@H](c1ccc(O)c(O)c1)[C@@H](O)C2	-7.7%	-6.6%	-6.4%	1.5%	-2.2%	-12.6%
CCOc1cc(NCc2ccccc2)c2ncn(C(C)C)c2c1	23.1µM*	1.0%	12.5%	-2.5%	-9.6%	?
C=CC1=C2C=C(C3CC3)N(CCN3CCOCC3)C=C2C(=O)C(C)(OC(=O)c2ccco2)C1=O (centres undefined)	·	·	-6.8%[12.3 µM]	·	·	·
O=C(CN1CCN(S(=O)(=O)c2ccccc2)CC1)Nc1ccc(Cl)c([N+](=O)[O-])c1	23.1µM*	-5.0%	·	-6.6%	-15.0%	20.6µM*
CCCCOC(=O)c1c(C)oc2c1cc(NS(=O)(=O)c1cc(OC)ccc1OC)c1ccccc12	20.6µM*	·	7.4%	1.8%	-12.0%	?
CC1CCc2c(N3CCC(O)CC3)c(F)cc3c(=O)c(C(=O)O)cn1c23 (centres undefined)	?	-17.7%	-2.1%	-13.7%	-12.3%	?

Assay outcomes from PubChem BioAssay.
